Bioassay records: PubChem BioAssay, Broad Institute
In the library only some 2.1% were active in any assay of this set; here they are far more common.
PfHsp90 set2 = growth inhibition of PfHsp90-expressing yeast, primary screen, antimalarial PfHsp90 inhibitor project, S. cerevisiae, BacTiter-Glo luminescence, single point, set 2; BacTiter-Glo ATP, 48 h; yeast lacking PDR1 and PDR3 efflux regulators; inhibition, % at 9.4 µM; actives 0.32% (n = 310,000); AID 504621, 2011;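 active means every replicate shows inhibition above about 80%, whatever the replicate mean, limit read from the data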;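 further: 0% = DMSO neutral controls and 100% = 20 µM radicicol positive controls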
Casp6 inh = human caspase-6 inhibitors, primary screen, biochemical, VEID-R110 fluorescence, single point, set 2. P55212. purified caspase-6, Z-VEID-R110 cleavage fluorescence. inhibition, % at 12.5 µM. actives 0.53% (n = 350,000);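 active means mean inhibition across replicates at least about 35%, with every replicate also reaching that limit, limit read from the data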;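 further: 0% = median of neutral control wells and 100% = no fluorescence left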
Target sequence (P55212 24-179 limits assumed): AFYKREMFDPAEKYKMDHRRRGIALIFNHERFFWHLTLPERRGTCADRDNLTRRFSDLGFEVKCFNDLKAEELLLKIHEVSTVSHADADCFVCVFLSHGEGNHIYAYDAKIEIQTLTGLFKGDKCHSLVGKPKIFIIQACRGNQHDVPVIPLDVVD
Target sequence (P55212 194-293 limits assumed): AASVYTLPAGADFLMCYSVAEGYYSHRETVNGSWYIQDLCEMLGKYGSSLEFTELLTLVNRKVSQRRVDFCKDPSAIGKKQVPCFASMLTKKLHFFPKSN
SIRT5 block = SIRT5 desuccinylase inhibitors, primary screen, biochemical, fluorescence imaging, single point, set 5 | Purified SirT5, succinyl-peptide AMC, trypsin-coupled fluorescence | inhibition, % at 15 µM | actives 1.1% (n = 330,000) | AID 652115, 2013; in the data active means inhibition above about 15%
Target sequence (Q9NXA8 whole entry, looked up): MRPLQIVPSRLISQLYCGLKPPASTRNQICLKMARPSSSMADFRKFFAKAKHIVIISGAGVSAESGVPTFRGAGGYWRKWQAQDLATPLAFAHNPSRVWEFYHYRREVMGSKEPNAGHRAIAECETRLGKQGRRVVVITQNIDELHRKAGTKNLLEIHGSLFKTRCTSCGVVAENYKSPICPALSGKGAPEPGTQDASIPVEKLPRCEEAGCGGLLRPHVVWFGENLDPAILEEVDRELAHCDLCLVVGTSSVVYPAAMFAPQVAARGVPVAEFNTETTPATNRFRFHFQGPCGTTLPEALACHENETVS
ARNT TACC3 PPI = disruptors of ARNT/TACC3 protein interaction, primary screen, biochemical, AlphaScreen, single concentration. Transforming acidic coiled-coil-containing protein 3 (Homo sapiens), Q9Y6A5. AlphaScreen His-ARNT PAS-B/GST-TACC3 binding, luminescence; TACC3 fragment carries E629A point mutation. inhibition, % at 9.99 µM. actives 0.66% (n = 390,000). AID 623870, 2012;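 active means mean inhibition of replicates at least 50% and at least half of replicates each reaching 50%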;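 further: 0% = complete ARNT plus TACC3 wells and 100% = ARNT alone without TACC3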
NSD2 HMT inh = NSD2 histone methyltransferase inhibitors, primary screen, biochemical, AlphaScreen, single concentration, set 2 | AID 743445, 2014 | actives 0.54% (n = 310,000) | inhibition, % at 12.5 µM | NSD2 peptide methylation, 120 min; in the data active means inhibition above about 50%
AlphaScreen ctr = AlphaScreen signal interference compounds, dose response, artefact control for ARNT-TACC3 interaction inhibitor project, biochemical, luminescence, cherry-pick; actives 50% (n = 1,200); His-ARNT PASB-GST AlphaScreen artifact counter-screen; AC50, µM (top dose mostly 68 µM), for inactives: at the highest dose activity change, negative = signal decrease; AID 651705, 2012; shares compounds with ARNT TACC3 PPI;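 active means every separate test run was called active for a drop in luminescence, with AC50 within twice the top valid dose, actives reach about 71 µM in these data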
* = called active by the depositor; · = not tested or not shown; + = active, no number; [ ] = remark or other dose.

SMILES	PfHsp90 set2	Casp6 inh	SIRT5 block	ARNT TACC3 PPI	NSD2 HMT inh	AlphaScreen ctr
Cn1nc(-c2ccccc2)c(/C=N/O)c1Cl	7.6	0.8	1.6	7.6	1.9	·
O=C(CSc1n[nH]c(-c2ccccn2)n1)Nc1cccc(Cl)c1	8.0	-2.6	-4.2	55.5*	-2.1	13.6µM*
CCOc1cc(/C=C2\SC(=N)N(c3nccs3)C2=O)ccc1OCCN1CCOCC1	-4.1	-0.6	2.7	50.6*	21.1	69.6µM*
Cc1ccc(NC(=O)CSCc2ccco2)cc1	-7.4	4.0	-3.5	-3.0	3.0	·
Cc1c(NC(=O)c2cccnc2C(=O)O)cccc1C(=O)O	-9.4	·	·	33.6*	-3.2	3.5%
O=C(Nc1ccc2c(c1)OCO2)N1[C@@H]2CNC[C@H]1C2c1ccc(/C=C/c2ccccc2)cc1 (stereo partly specified)	·	-1.4	5.3	·	·	·
CC(=O)N1N=C(c2ccc(C)cc2)OC1c1ccc(Br)cc1 (stereo unspecified)	3.1	0.7	-4.1	17.6	1.3	·
C[C@H](CO)N1C[C@H](C)[C@H](CN(C)S(=O)(=O)c2ccc(F)cc2)Oc2cc(-c3cccc(F)c3)ccc2S1(=O)=O	·	-0.5	12.6	-7.4	·	·
COc1ccc(OC)c2nc3c(C(=O)NCCN(C)C)cccc3nc12	0.4	-19.9	0.1	20.3*	6.3	-5.5%
CCN(CC)CCOc1nc(C)nc2c1oc1ccccc12	·	·	·	9.0	10.0	·
COc1ccc(Cc2nnc(NN)[nH]c2=O)cc1OC	-15.4	3.0	-0.3	+	-3.0	26.5µM*
Cc1[nH]n(-c2ccccc2)c(=O)c1/C=N/NC(=O)COc1ccccc1[N+](=O)[O-]	-1.3	-6.7	·	59.0*	16.8	-26.3%
N#C[C@@H]1[C@H](c2ccc(-c3cccc(F)c3)cc2)[C@H](CO)N1C(=O)NC1CCCCC1	·	·	0.3	·	·	·
CCOc1ccc2c(c1)c(N=NC(=N)N)c(O)n2C	8.9	1.4	3.6	36.3*	-0.4	-25.0%
COc1ccc(C(c2nnnn2C2CCCC2)N2CCc3ccccc3C2)cc1OC (stereo unspecified)	14.4	·	·	58.0*	1.1	-25.5%
Oc1c(CN2CCN(c3ccccc3)CC2)cc(Br)c2cccnc12	123.7*	-3.3	-1.4	59.3*	0.1	2.37µM*
O=C(C[C@H]1C=C[C@@H](NC(=O)C2CC2)[C@@H](CO)O1)Nc1nccs1	·	4.1	-0.8	33.9*	·	-3.3%[38 µM]
COc1ccc(Cc2nnc(N/N=C(\C)c3ccccc3)[nH]c2=O)cc1OC	2.2	-0.5	-1.9	47.3*	-16.5	-14.1%
CC(NC(=O)COC(=O)c1ccc([N+](=O)[O-])o1)c1ccccc1 (stereo unspecified)	-11.8	17.0	0.8	29.3*	34.7	1.4%
C[C@@H]1CCCCO[C@H](CN(C)CC2CC2)[C@@H](C)CN([C@H](C)CO)C(=O)c2cc(NC(=O)CCC(F)(F)F)ccc2O1	·	1.6	-0.1	·	·	·
CCCN(C)C[C@@H]1Oc2ncc(C#CCC(C)C)cc2C(=O)N([C@@H](C)CO)C[C@H]1C	·	7.9	1.1	37.4*	·	-20.3%[42 µM]
CCCNC(=O)NC[C@@H]1[C@H](c2ccc(C3=CCCC3)cc2)[C@H](CO)N1C(C)=O	·	·	·	-5.9	·	·
CCCN1[C@@H]2c3ccc(-c4ccccc4F)c(=O)n3C[C@@H]2[C@@H](CO)[C@@H]1C(=O)N1CCN(C)CC1	·	0.3	1.3	2.4	·	·
O=C(C[C@@H]1C[C@@H]2c3cc(NC(=O)C4CCC4)ccc3O[C@@H]2[C@H](CO)O1)NCc1ccc(-c2ccccc2)cc1	·	-0.8	3.1	-9.0	·	·
CCS(=O)(=O)N[C@H]1CC[C@H](CC(=O)Nc2ccc(-c3ccccc3)cc2)O[C@@H]1CO	·	3.6	-2.0	27.6	·	·
SMILES	PfHsp90 set2	Casp6 inh	SIRT5 block	ARNT TACC3 PPI	NSD2 HMT inh	AlphaScreen ctr
Oc1c(CN2CCOCC2)cc(COCc2ccccc2)c2cccnc12	24.4	·	·	56.4*	-0.1	3.95µM*
O=C(NC1CCc2ccccc2C1)c1cc(-c2ccccc2)on1 (stereo unspecified)	·	·	·	·	·	-1.8%[38 µM]
Cc1ccc(-c2csc(NC(=O)c3cccc(C)c3)c2C(=O)O)cc1	29.7	-1.0	2.6	·	2.0	·
CO[C@H]1CN(C)C(=O)c2ccc(NC(=O)C3CC3)cc2OC[C@H](C)N(Cc2ccc(F)cc2)C[C@@H]1C	·	2.6	1.2	·	·	·
CC(C)NC(=O)N1[C@H](CO)[C@@H]2c3ccccc3NC[C@@H]21	·	1.2	2.7	+	·	-5.5%[42 µM]
O=C(c1cccc(F)c1)N1CCCCN2[C@H](CO)[C@@H](c3ccc(-c4ccc(F)cc4)cc3)[C@@H]2C1	·	0.1	6.3	6.4	·	·
O=C(COC(=O)c1ccc([N+](=O)[O-])o1)Nc1ccc(F)cc1	-21.7	55.3*	-3.2	+	-0.1	-5.2%
CC1=NN(c2nc(-c3ccccc3)cs2)C(=O)C1	-27.0	·	·	8.2	-1.5	·
COc1ccccc1CCNC(=O)CC1C(=O)NCCN1CCCc1ccccc1 (stereo unspecified)	-2.8	-4.0	-1.1	·	2.3	·
COc1cccc(S(=O)(=O)N(C)C[C@@H]2Oc3cc(C#CCC(C)C)ccc3S(=O)(=O)N([C@@H](C)CO)C[C@@H]2C)c1	·	-0.6	-5.0	-10.7	·	·
O=C(NC1CCCCC1)N[C@@H]1C=C[C@@H](CC(=O)N2CCOCC2)O[C@@H]1CO	·	3.5	5.5	3.8	·	·
CN(C)CC(=O)N[C@H]1CC[C@@H](CCNC(=O)C2CCCCC2)O[C@H]1CO	·	-27.9	3.8	-2.7	·	·
O=C(C[C@H]1C=C[C@H](NS(=O)(=O)c2ccc(F)cc2)[C@H](CO)O1)N1CCN(c2ccccc2)CC1	·	-0.7	-1.1	52.3*	·	0.4%[38 µM]
O=[N+]([O-])c1ccc(-c2nc(Nc3ccc(O)cc3)c3ccccc3n2)cc1	-5.1	0.3	-4.7	-4.6	-1.2	·
COc1ccccc1C(CCNCc1ccc(N(C)C)cc1)c1ccc(OC(C)C)cc1 (stereo unspecified)	11.8	5.5	3.3	active	31.5	7.71µM*
CCC(C(=O)Nc1ncn[nH]1)(C(F)(F)F)C(F)(F)F	-0.9	·	·	10.5*	·	-5.4%
C[C@@H](NC(=O)C[C@@H]1CC[C@H](NC(=O)C2CCC2)[C@@H](CO)O1)c1ccccc1	·	-1.5	1.2	-0.1	·	·
O=S(=O)(N[C@@H]1CC[C@@H](CCn2cc(-c3ccccn3)nn2)O[C@@H]1CO)c1cccc(F)c1	·	1.0	0.4	94.1*	·	46.7µM*
